Test results as given in PubChem BioAssay (NCATS).
Where “and” joins values, the source holds several entries; their conditions need not be identical. Equal values may be shown once. Records with an inconclusive call do not appear. The source holds several records for some structures; these can differ, active in one and inactive in another. Calls of active or inactive are those of the source.
% is set by controls: 0 for no effect and ±100 for the full control effect.

System: not listed separately
Test: qHTS assay for small molecule antagonists of retinoid X receptor alpha signaling (AID 588546; active = well fitted inhibition curve with a large enough effect in the signal ratio, with a control signal flat, not every such curve was filed as active; the % refers to the signal ratio; note: potency is the fitted concentration of half-maximal effect;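 for max response: cells stimulated with 9-cis-retinoic acid as agonist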)
Settings: HEK293T RXRa-UAS-bla, beta-lactamase ratio, antagonist mode; measured here: W530 green channel, cytotoxicity proxy
Procedure, shortened: (§1)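 Beta-lactamase reporter inhibition, read as CCF4 fluorescence ratio (ex 405, em 460/530 nm) after 2 h at RT. HEK293T UAS-bla cells, 2500/well, were stimulated with 9-cis-RA at 500 or 100 nM final alongside test compound for 18 h at 37 C.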
Work on `CC1(COc2ccc(CC3SC(=O)NC3=O)cc2)CCCCC1` (stereo not drawn) yielded a max response of 20.2%.
`CCCCCCCCCCCCCC(=O)OC(C)C` showed a max response of -10.1%.
With `CCCCCCCCCCCCCCCC(=O)O` the max response was -11.4%.
For `OC[C@H]1O[C@@H]2O[C@H]3[C@H](O)[C@@H](O)[C@@H](O[C@H]4[C@H](O)[C@@H](O)[C@@H](O[C@H]5[C@H](O)[C@@H](O)[C@@H](O[C@H]6[C@H](O)[C@@H](O)[C@@H](O[C@H]7[C@H](O)[C@@H](O)[C@@H](O[C@H]8[C@H](O)[C@@H](O)[C@@H](O[C@H]1[C@H](O)[C@H]2O)O[C@@H]8CO)O[C@@H]7CO)O[C@@H]6CO)O[C@@H]5CO)O[C@@H]4CO)O[C@@H]3CO`, the max response was 2.41%.
`CCCCCCCCCCCCCCCCO` showed a max response of -10.1%.
In the case of `CCOc1ccc(NC(C)=O)cc1`, the max response is reported as -2.9% and -4.43%.
For `CC1(C)OC[C@@H]2O[C@@]3(C(=O)O)OC(C)(C)O[C@H]3[C@@H]2O1`, the max response was -2.62%.
With `CCOc1ccccc1C(N)=O` the max response was -1.33%.
With `CN(C)C(=O)Nc1ccc(Cl)c(Cl)c1` the max response was 0.705%.
`C#C[C@]1(O)CC[C@H]2[C@@H]3CCC4=Cc5oncc5C[C@]4(C)[C@H]3CC[C@@]21C` gave a max response of 10.7%.
With `CCCN(CCC)S(=O)(=O)c1ccc(C(=O)O)cc1` the max response was -8.2% and -10.3%.
In the case of `CCCCC(CC)COC(=O)c1ccc(N(C)C)cc1` (stereo not drawn), the max response is reported as -15.4% and -7.64%.
With `COc1ccc(C(Cl)=C(c2ccc(OC)cc2)c2ccc(OC)cc2)cc1` the max response was -0.236%.
With `O=C(O)c1ccc(S(=O)(=O)N(Cl)Cl)cc1` the max response was -4.72%.
In the case of `COc1ccc(C(=O)c2ccccc2)c(O)c1`, the max response is reported as 4.73% and -13.9%.
`NC(=O)c1ccccc1O` gave a max response of -19%.
Molecule `CCCCCCCC/C=C\CCCCCCCCN` has a max response of 0.483%.
In the case of `NCCNc1cccc2ccccc12`, the max response is reported as 2.26% and -22%.
With `C/C=C/c1ccc(O)c(OC)c1` the max response was 1.1% and -9.34%.
For `CCCCCCCCOc1ccc(C(=O)c2ccccc2)c(O)c1`, the max response was -13.7%.
Molecule `CCCCOC(=O)CC(CC(=O)OCCCC)(OC(C)=O)C(=O)OCCCC` has a max response of -7.31%.

Molecular target: Retinoic acid receptor RXR-alpha (Homo sapiens) (UniProt P19793)
Sequence (P19793 whole entry, looked up): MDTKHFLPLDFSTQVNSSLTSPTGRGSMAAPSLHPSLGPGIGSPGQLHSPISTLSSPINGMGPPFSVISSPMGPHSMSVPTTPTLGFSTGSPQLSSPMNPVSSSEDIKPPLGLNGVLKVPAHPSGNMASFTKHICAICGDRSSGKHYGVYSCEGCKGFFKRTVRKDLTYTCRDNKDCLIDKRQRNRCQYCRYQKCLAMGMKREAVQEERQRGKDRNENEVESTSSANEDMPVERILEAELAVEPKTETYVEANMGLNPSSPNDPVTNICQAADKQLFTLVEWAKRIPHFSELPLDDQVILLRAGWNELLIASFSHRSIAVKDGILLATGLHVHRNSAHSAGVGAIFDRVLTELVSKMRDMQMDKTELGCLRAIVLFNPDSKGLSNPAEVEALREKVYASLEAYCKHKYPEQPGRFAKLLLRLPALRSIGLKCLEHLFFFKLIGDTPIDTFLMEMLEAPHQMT
Test: as above
Settings: HEK293T RXRa-UAS-bla, beta-lactamase ratio, antagonist mode
Procedure, shortened: as §1
With `CC1(COc2ccc(CC3SC(=O)NC3=O)cc2)CCCCC1` (stereo not drawn) the max response was -22.1% (inactive).
With `CCCCCCCCCCCCCC(=O)OC(C)C` the max response was 7.8% (inactive).
In the case of `CCCCCCCCCCCCCCCC(=O)O`, the max response is reported as 0.179% (inactive).
In the case of `OC[C@H]1O[C@@H]2O[C@H]3[C@H](O)[C@@H](O)[C@@H](O[C@H]4[C@H](O)[C@@H](O)[C@@H](O[C@H]5[C@H](O)[C@@H](O)[C@@H](O[C@H]6[C@H](O)[C@@H](O)[C@@H](O[C@H]7[C@H](O)[C@@H](O)[C@@H](O[C@H]8[C@H](O)[C@@H](O)[C@@H](O[C@H]1[C@H](O)[C@H]2O)O[C@@H]8CO)O[C@@H]7CO)O[C@@H]6CO)O[C@@H]5CO)O[C@@H]4CO)O[C@@H]3CO`, the max response is reported as 10.2% (inactive).
With `CCCCCCCCCCCCCCCCO` the max response was -12.7% (inactive).
In the case of `CCOc1ccc(NC(C)=O)cc1`, the max response is reported as -12.1% (inactive) and 5.41% (inactive).
In the case of `CC1(C)OC[C@@H]2O[C@@]3(C(=O)O)OC(C)(C)O[C@H]3[C@@H]2O1`, the max response is reported as 1.08% (inactive).
In the case of `CCOc1ccccc1C(N)=O`, the max response is reported as 0.966% (inactive).
With `CN(C)C(=O)Nc1ccc(Cl)c(Cl)c1` the max response was 4.3% (inactive).
With `C#C[C@]1(O)CC[C@H]2[C@@H]3CCC4=Cc5oncc5C[C@]4(C)[C@H]3CC[C@@]21C` the max response was -13.1% (inactive).
For `CCCN(CCC)S(=O)(=O)c1ccc(C(=O)O)cc1`, the max response was 6.91% (inactive) and 7.89% (inactive).
With `CCCCC(CC)COC(=O)c1ccc(N(C)C)cc1` (stereo not drawn) the max response was -1.36% (inactive) and 6.53% (inactive).
In the case of `COc1ccc(C(Cl)=C(c2ccc(OC)cc2)c2ccc(OC)cc2)cc1`, the max response is reported as -16% (inactive).
For `O=C(O)c1ccc(S(=O)(=O)N(Cl)Cl)cc1`, the max response was 3.99% (inactive).
With `COc1ccc(C(=O)c2ccccc2)c(O)c1` the max response was -9.82% (inactive) and -18.3% (inactive).
For `NC(=O)c1ccccc1O`, the max response was 18.9% (inactive).
With `CCCCCCCC/C=C\CCCCCCCCN` the max response was 8.18% (inactive).
In the case of `NCCNc1cccc2ccccc12`, the Potency is reported as 44.7 µM (active) and the max response is reported as -21.1% (inactive).
With `C/C=C/c1ccc(O)c(OC)c1` the max response was 2.19% (inactive) and -7.41% (inactive).
For `CCCCCCCCOc1ccc(C(=O)c2ccccc2)c(O)c1`, the max response was -18.6% (inactive).
For `CCCCOC(=O)CC(CC(=O)OCCCC)(OC(C)=O)C(=O)OCCCC`, the max response was -5.69% (inactive).

Molecular target: Thyroid hormone receptor beta (Homo sapiens) (UniProt P10828)
Sequence (P10828 whole entry, looked up): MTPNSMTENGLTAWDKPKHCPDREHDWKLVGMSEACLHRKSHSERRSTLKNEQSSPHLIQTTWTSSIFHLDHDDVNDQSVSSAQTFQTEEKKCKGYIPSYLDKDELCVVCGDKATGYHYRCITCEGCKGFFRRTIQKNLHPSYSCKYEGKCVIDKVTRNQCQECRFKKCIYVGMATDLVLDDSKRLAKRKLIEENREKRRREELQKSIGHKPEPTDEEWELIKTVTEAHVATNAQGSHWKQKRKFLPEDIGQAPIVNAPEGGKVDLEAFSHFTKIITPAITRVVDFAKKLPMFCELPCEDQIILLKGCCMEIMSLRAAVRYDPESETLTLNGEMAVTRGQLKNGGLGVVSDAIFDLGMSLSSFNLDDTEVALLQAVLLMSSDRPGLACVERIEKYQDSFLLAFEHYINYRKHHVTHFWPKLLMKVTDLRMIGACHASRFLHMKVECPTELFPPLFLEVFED
Test: qHTS assay for small molecule antagonists of thyroid hormone receptor beta signaling (AID 588547; active = well fitted inhibition curve with a large enough effect in the signal ratio, with a control signal flat, not every such curve was filed as active; the % refers to the signal ratio;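 note: cells stimulated with 0.4 nM T3 agonist during compound exposure; series mostly up to about 77 µM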)
Settings: TR-UAS-bla HEK293, beta-lactamase ratio, antagonist mode, 18 h
Procedure, shortened: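 TR-UAS-bla GripTite HEK293 cells in 2% charcoal/dextran FBS medium; compounds 0.59 nM to 92 uM with T3 at 0.4nM final, 18 h at 37 C. Beta-lactamase read by CCF4 fluorescence (460/530 nm); Hill fits gave IC50 and efficacy.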
With `CC1(COc2ccc(CC3SC(=O)NC3=O)cc2)CCCCC1` (stereo not drawn) the activity change % (negative = inhibition) was -31.9% (inactive).
In the case of `CCCCCCCCCCCCCCCC(=O)O`, the activity change % (negative = inhibition) is reported as 13.6% (inactive).
In the case of `OC[C@H]1O[C@@H]2O[C@H]3[C@H](O)[C@@H](O)[C@@H](O[C@H]4[C@H](O)[C@@H](O)[C@@H](O[C@H]5[C@H](O)[C@@H](O)[C@@H](O[C@H]6[C@H](O)[C@@H](O)[C@@H](O[C@H]7[C@H](O)[C@@H](O)[C@@H](O[C@H]8[C@H](O)[C@@H](O)[C@@H](O[C@H]1[C@H](O)[C@H]2O)O[C@@H]8CO)O[C@@H]7CO)O[C@@H]6CO)O[C@@H]5CO)O[C@@H]4CO)O[C@@H]3CO`, the activity change % (negative = inhibition) is reported as 2.69% (inactive).
For `CCCCCCCCCCCCCCCCO`, the activity change % (negative = inhibition) was 11.7% (inactive).
For `CCOc1ccc(NC(C)=O)cc1`, the activity change % (negative = inhibition) was 4.97% (inactive).
In the case of `CC1(C)OC[C@@H]2O[C@@]3(C(=O)O)OC(C)(C)O[C@H]3[C@@H]2O1`, the activity change % (negative = inhibition) is reported as -3.12% (inactive).
For `C=C[C@@]1(C)CC(=O)[C@]2(O)[C@@]3(C)[C@@H](O)CCC(C)(C)[C@@H]3[C@H](O)[C@H](OC(C)=O)[C@@]2(C)O1`, the activity change % (negative = inhibition) was 10.4% (inactive).
In the case of `CCOc1ccccc1C(N)=O`, the activity change % (negative = inhibition) is reported as 7.81% (inactive).
With `CN(C)C(=O)Nc1ccc(Cl)c(Cl)c1` the activity change % (negative = inhibition) was -2.96% (inactive).
With `CCCN(CCC)S(=O)(=O)c1ccc(C(=O)O)cc1` the activity change % (negative = inhibition) was 8.08% (inactive) and 3.53% (inactive).
With `CCCCC(CC)COC(=O)c1ccc(N(C)C)cc1` (stereo not drawn) the activity change % (negative = inhibition) was -0.537% (inactive) and 3.83% (inactive).
With `COc1ccc(C(Cl)=C(c2ccc(OC)cc2)c2ccc(OC)cc2)cc1` the activity change % (negative = inhibition) was -9.92% (inactive).
For `O=C(O)c1ccc(S(=O)(=O)N(Cl)Cl)cc1`, the activity change % (negative = inhibition) was 9.05% (inactive).
For `COc1ccc(C(=O)c2ccccc2)c(O)c1`, the activity change % (negative = inhibition) was -24% (inactive) and 5.53% (inactive).
For `NC(=O)c1ccccc1O`, the activity change % (negative = inhibition) was -15.4% (inactive).
In the case of `CCCCCCCC/C=C\CCCCCCCCN`, the activity change % (negative = inhibition) is reported as -4.57% (inactive).
For `CC(C)(C)CC(C)(C)c1ccc(O)c(-n2nc3ccccc3n2)c1`, the activity change % (negative = inhibition) was -12.9% (inactive).
For `NCCNc1cccc2ccccc12`, the activity change % (negative = inhibition) was -5.49% (inactive).
For `CCCCCCCCOc1ccc(C(=O)c2ccccc2)c(O)c1`, the activity change % (negative = inhibition) was -1.54% (inactive).
For `CCCCOC(=O)CC(CC(=O)OCCCC)(OC(C)=O)C(=O)OCCCC`, the activity change % (negative = inhibition) was 12.8% (inactive).
